Test results: publication PMC5540273 (PLoS ONE, 2017)

Experiments:
Conditions in all cases: concentration: 1 μM, replicates: in singlicate; n = 1
[1] = test system: T1, YANK2
T1 construct: gene STK32B

[2] = test system: T2, YANK3
T2 construct: gene STK32C

[3] = test system: T3, YES
T3 construct: gene YES1

[4] = test system: T4, YSK1
T4 construct: gene STK25

[5] = test system: T5, YSK4
T5 construct: gene MAP3K19

[6] = test system: ZAK
[7] = test system: ZAP70
[8] = test system: T6, p38-alpha
T6 construct: gene MAPK14

[9] = test system: T7, p38-beta
T7 construct: gene MAPK11

[10] = test system: p38-delta
[11] = test system: T8, p38-gamma
T8 construct: gene MAPK12
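Also: KINOMEscan kinase panel screen.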

Row | SMILES | %Inh [1] [%] | %Inh [2] [%] | %Inh [3] [%] | %Inh [4] [%] | %Inh [5] [%] | %Inh [6] [%] | %Inh [7] [%] | %Inh [8] [%] | %Inh [9] [%] | %Inh [10] [%] | %Inh [11] [%]
1 | COc1ccc(-c2coc3ccc(-c4nnc(C)o4)cc23)cc1 | 9 | 9 | 0 | 1 | 0 | 0 | 18 | 0 | 14 | 0 | 0
2 | FC(F)(F)c1ccccc1-c1cc(-c2c[nH]nc2-c2ccccn2)ccn1 [GW679396] | 18 | 13 | 0 | 0 | 0 | 0 | 0 | 95.4 | 18 | 17 | 0
3 | CCn1c(-c2c(N)noc2C)nc2cnccc21 [SB-737856] | 0 | 17 | 19 | 58 | 44 | 30 | 0 | 0 | 0 | 16 | 0
4 | CNCc1ccc2nc(NC(=O)c3ccc(C(C)(C)C)cc3)cn2c1 | 22 | 3 | 0 | 7 | 30 | 3 | 15 | 83 | 0 | 0 | 26
5 | Cc1cccc2c(-c3ccncn3)c(-c3ccc(F)cc3)nn12 [GW515532] | 41 | 18 | 0 | 8 | 16 | 9 | 20 | 91.6 | 1 | 15 | 20
6 | Cl.Cl.Cl.N#Cc1ccc(CCNc2nccc(-c3cccc(CN4CCNCC4)c3)n2)cc1 [GSK2137462] | 0 | 3 | 6 | 0 | 10 | 10 | 0 | 0 | 0 | 49 | 27
7 | COc1cccc(CNC(=O)NC2CCN(c3ccnc(Nc4ccc(F)cc4)n3)C2)c1 (stereo not drawn) [GSK1379723] | 0 | 14 | 8 | 0 | 28 | 100 | 0 | 0 | 0 | 43 | 0
8 | COc1ccc2cc(-c3nc(-c4ccccc4C(C)C)[nH]c3-c3ccncc3)ccc2c1 [SB-660566] | 62 | 53 | 25 | 31 | 45 | 31 | 0 | 3 | 2 | 44 | 0
9 | O=c1cc(N2CCOCC2)nc2n(Cc3cccc(Cl)c3Cl)c3ccccc3n12 [GSK2299009] | 0 | 29 | 17 | 21 | 3 | 5 | 0 | 12 | 1 | 16 | 30
10 | CC(C)c1cc(-c2ccc3c(N)n[nH]c3c2)nc(N)n1 [GSK2250882] | 0 | 19 | 16 | 14 | 33 | 11 | 0 | 9 | 0 | 18 | 43
11 | Cc1ccccc1-c1cc(-c2c[nH]nc2-c2ccccn2)ccn1 [GW680061] | 0 | 13 | 15 | 3 | 14 | 0 | 0 | 85 | 0 | 28 | 0
12 | COC(=O)C(Cc1ccccc1)NC(=O)NC1CCN(c2ccnc(Nc3ccc(F)cc3)n2)C1 (stereo not drawn) [GSK1379714] | 0 | 7 | 0 | 0 | 82 | 5 | 7 | 0 | 0 | 0 | 12
13 | CC(=O)c1c(C)c2cnc(Nc3ccn(C)n3)nc2n(C2CCCC2)c1=O | 0 | 2 | 1 | 0 | 18 | 0 | 0 | 0 | 0 | 15 | 0
14 | Cc1ccc(-c2nc(Nc3ccncc3)c3ccccc3n2)s1 [GSK189015] | 12 | 28 | 5 | 0 | 0 | 0 | 0 | 0 | 0 | 49 | 12
15 | CNc1nc(-c2ccc3c(N)n[nH]c3c2)cc(N2C[C@@H](C(=O)NC3CCCCC3)OC[C@H]2C)n1 [GSK2375584] | 2 | 22 | 14 | 5 | 15 | 0 | 0 | 23 | 0 | 42 | 23
